Measurements as given in ChEMBL document CHEMBL3988442, “University of Dundee, Small-Polar-MMV Screening Library” (2021).
In all, about 38,000 compounds went through this assay and about 1,200 (3.2%) showed an effect of 50% or more. The median lay at about -58%. Many of the other results were omitted from the sample, so strong results are more common in it than they were.

What follows are compounds tested on Plasmodium falciparum (assay: Calibr Malaria Delayed Death Assay SOP). Settings: concentration 4.99e-06 (unit not given; other assays of the set use mol/L).
Format: functional, organism-based
Set-up: scale not given: in the data most compounds retested in dose-response had high values

| Structure (SMILES) | Percent Effect |
| --- | --- |
| O=C(c1ccoc1)N1CC[C@H]2C[C@@H](c3ccncn3)O[C@@H]2C1 | -72.56% |
| CC(C)Oc1cccc(C(O)CNC(=O)NCc2cccs2)c1 (centres undefined) | -103.2% |
| Cc1nc2ccccc2n1Cc1cc(C(=O)N(C)C2CCOC2)n[nH]1 (centres undefined) | -89.66% |
| Clc1ccc(C2(CNC3=NCCN3)CCCC2)cc1.I | 83.48% |
| CN(Cc1cc2cc(F)ccc2[nH]1)C(=O)C1CC(=O)N(C2CC2)C1 (centres undefined) | -1.915% |
| Cc1c[nH]c(CN2CCC3(CCCN(Cc4ccc(F)c(F)c4)C3)C2)n1 (centres undefined) | 79.41% |
| COc1ccccc1C(O)Cn1cc(C(=O)NCc2ccco2)nn1 (centres undefined) | -49.33% |
| C=C/C=c1\c(=C/C)oc2c(NCc3ccccc3)ncnc12 | -45.75% |
| CC(=O)Nc1ccn(Cc2ccccc2)n1 | -105.1% |
| CNc1nc2c(s1)C(c1cccc(F)c1F)CC(=O)N2 (centres undefined) | -75.94% |
| O=C(C(CNCc1cccs1)c1ccccc1)N1CCOCC1 (centres undefined) | 4.238% |
| CC(C)N1CCCC(C(=O)NCCc2csc(-c3ccncc3)n2)C1 (centres undefined) | -80.76% |
| COCCN(CCOC)Cc1c(C)nc2ccccc2c1O | -60.42% |
| Cc1ncc(CNCC(C)O)c2cc(C(=O)c3ccc(Br)cc3)oc12.Cl (centres undefined) | 8.12% |
| CC(C)=CCN1CCC2(CC1)CC(=O)N(Cc1cc(F)cc(F)c1)C2 | 74% |
| COc1cc(F)ccc1C(C(=O)O)N(C)CCN1CCCC1 (centres undefined) | 71.25% |
| Fc1ccccc1Sc1ccccc1CNC1=NCCN1.I | 76.79% |
| O=C(c1ccco1)N1Cc2nccn2CC(Cn2ncccc2=O)C1 (centres undefined) | -89.1% |
| NC(=O)CCC1CCCN(c2ccc3c(Cl)ccnc3c2F)C1 (centres undefined) | -15.33% |
| O=C(NCc1ccc(Cl)cc1Cl)NCC1(O)CCSC1 (centres undefined) | 0.496% |
| CC(C)NCc1cccnc1N1CCN(c2ccccn2)CC1 | 3.171% |
| O=C(CCS(=O)(=O)c1ccccc1)NCCCn1cccn1 | -18.78% |
| OCCN(CCO)Cc1ccc(Br)c2cccnc12 | -31.32% |
| Cc1cccc(C(=O)N(C)C2CCN(c3ccccn3)CC2)c1C | -82.1% |
| Clc1snnc1CN(Cc1cccs1)C1CC1 | -103.1% |
| CC1CCN(C(=O)CN(Cc2ccco2)C2CC2)CC1 | -121% |
| Cc1ccc(S(=O)(=O)N2CCC(S(C)(=O)=O)CC2)cc1C | -5.803% |

| Structure (SMILES) | Percent Effect |
| --- | --- |
| COc1nccnc1-c1cc(NC2CCCC2)nc2[nH]ccc12 | 19.53% |
| Cc1nc(CN2CCC(N(C)Cc3noc(C4CC4)n3)C2)oc1C (centres undefined) | -157.8% |
| COc1ccc(C(N)=O)cc1NCc1nc(-c2cccs2)oc1C | -37.05% |
| Cc1ccc(CN2CCC3(CC2)C(=O)NCCN3CC2CC2)o1 | -112.7% |
| CCCN1CCc2nc(N3CCOCC3)nc(NC(C)C)c2C1 | -40.15% |
| Cc1ccc(C(CCNCCCN(C)C)C2CCOC(C)(C)C2)cc1.O=C(O)C(=O)O (centres undefined) | 83.16% |
| CN1CCN(C(=O)c2cc3occc3n2Cc2ccccc2F)CC1 | -0.5316% |
| Cc1csc(CNC(=O)N2CCN(Cc3ccco3)CC2)n1 | -96.64% |
| Cc1ccc(C2(CN(C)Cc3snnc3C)CCNCC2)nc1 | -24.27% |
| CCn1cc(NC(=O)NCC(C)N(C)C)cn1 (centres undefined) | -90.57% |
| COc1ccc(NC(=O)c2ccc(-n3ncc(C#N)c3N)cc2)cn1 | 80.07% |
| Cc1ccc(N2CCCC(NCc3cnc(C)s3)C2)nn1 (centres undefined) | -130.3% |
| Cc1cc(CNc2cncc(C(=O)N(C)C)n2)c2[nH]c(C)c(C)c2c1 | -64.7% |
| CCn1cc(Br)c(C(=O)NCc2ccccc2)n1 | -62.24% |
| Cc1ccc(CNC(C)c2nnc3n2CCCC3)o1 (centres undefined) | -20.3% |
| COCCCC1(C(=O)O)CCCN(C(=O)c2ccc(Cl)cc2F)C1 (centres undefined) | -104.4% |
| c1ccc(-c2nnc([C@H]3CCN(C4CCOCC4)C3)o2)cc1 | -0.6483% |
| CC(C#N)CSc1ccccc1NCC(=O)NC(C1CC1)C1CC1 (centres undefined) | 54.59% |
| CCCC(=O)N1CCc2c(CNS(C)(=O)=O)cncc2C1.Cl | -54.25% |
| Cc1ccc(NC2CCN(C(=O)c3ccc(C#N)cc3)CC2)nn1 | -90.82% |
| CC(C)CCNC(=O)NC(C)c1nncn1C (centres undefined) | -95.25% |
| N#Cc1cccc(CN2CCn3cc(Cn4cccn4)nc3C2)c1.O=C(O)C(F)(F)F.O=C(O)C(F)(F)F | 78.59% |
| COc1ccccc1CC(C)CC(=O)NC(C)C (centres undefined) | -116.6% |
| CC(C)CN1CCC(NCCNc2cccnc2)CC1 | 78.75% |
| c1cc(-c2c[nH]nc2C2CCCCC2)nc(N2CCCCCC2)n1 | -3.373% |
| O=c1c(CN2CCCCCC2)coc(O)c1CN1CCCCCC1 | 53.69% |
| O=C(C(CNCc1ccccc1O)c1ccccc1)N1CCOCC1 (centres undefined) | 14.02% |
